Laboratory results reported in PubChem BioAssay AID1159580 (chemical genetic matrix, 2015).
“And” between values parts separate entries of the source, which are not always exact repeats. Equal entries are not always repeated. Hit rate of the full screen: of about 5,500 compounds, about 2,000 (36%) were called active. About 18% were inconclusive and are not listed. Rule as the data show it: active = normalized growth mostly below about 0.91 (no sharp cut-off); inconclusive = no clear call, values can overlap the other calls; inactive = mostly above about 0.92. Some of the results follow.

Assay: chemical genetic growth profiling, strain panel (AID 1159580);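 also: tested at 20 µM; growth read once vehicle control cultures reached saturation at 30 °C; 1 = growth at the plate median or of vehicle wells; lower values mean less growth of the strain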
Conditions: S. cerevisiae deletion strains, growth OD
[1] = locus YAL013W, strain DEP1, active compounds read low
[2] = locus YMR307W, strain GAS1, active compounds read low
[3] = locus YNL322C, strain KRE1, active compounds read low

Measured: normalized growth

NC(N)=N[C@@H](CCC(=O)O)C(=O)O
inactive: [1] 1.03 | locus YAL040C, strain CLN3, active compounds read low 1.09 | locus YCL061C, strain MRC1 (second series), active compounds read low 1.01 | locus YDR363W, strain ESC2, active compounds read low 1.02 | locus YER002W, strain NOP16, active compounds read low 1 | [2] 1.01 | locus YNL128W, strain TEP1, active compounds read low 1 | locus YNL153C, strain GIM3, active compounds read low 1.02 | locus YNL175C, strain NOP13, active compounds read low 1.01 | locus YNL197C, strain WHI3, active compounds read low 1.02 | locus YNL224C, strain SQS1, active compounds read low 1 | [3] 1.02 | locus YOR083W, strain WHI5 (second series), active compounds read low 1.04

C[N+]1(C)C2CC[C@H]1CC(OC(=O)C(O)c1ccccc1)C2 (stereo partly drawn)
inactive: [1] 0.996 | locus YAL021C, strain ccr4, active compounds read low 1.02 | locus YAL026C, strain drs2, active compounds read low 1 | locus YAL030W, strain snc1, active compounds read low 0.999 | locus YBL061C, strain skt5, active compounds read low 1 | locus YBR009C, strain hhf1, active compounds read low 0.996 | locus YBR021W, strain FUR4, active compounds read low 0.985 | locus YBR023C, strain chs3, active compounds read low 0.992 | locus YBR171W, strain sec66, active compounds read low 1 | locus YBR229C, strain ROT2, active compounds read low 0.996 | locus YBR231C, strain swc5, active compounds read low 1 | locus YBR279W, strain paf1, active compounds read low 1.01 | locus YCL011C, strain gbp2, active compounds read low 0.984 | locus YCL016C, strain dcc1, active compounds read low 0.971 | locus YCL029C, strain bik1, active compounds read low 0.995 | locus YCL061C, strain MRC1, active compounds read low 0.998 | locus YCL069W, strain vba3, active compounds read low 0.996 | locus YCR088W, strain abp1, active compounds read low 0.993 | locus YDL005C, strain med2, active compounds read low 0.991 | locus YDL035C, strain GPR1, active compounds read low 0.993 | locus YDL040C, strain nat1, active compounds read low 0.997 | locus YDL074C, strain BRE1, active compounds read low 1.01 | locus YDL101C, strain DUN1, active compounds read low 0.996 | locus YDL134C, strain PPH21, active compounds read low 1.01 | locus YDL185W, strain tfp1, active compounds read low 1.01 | locus YDL192W, strain arf1, active compounds read low 1.02 | locus YDR001C, strain nth1, active compounds read low 0.993 | locus YDR069C, strain doa4, active compounds read low 1.02 | locus YDR101C, strain arx1, active compounds read low 0.976 | locus YDR137W, strain rgp1, active compounds read low 0.992 | locus YDR159W, strain sac3, active compounds read low 1.03 | locus YDR162C, strain NBP2, active compounds read low 0.997 | locus YDR195W, strain ref2 1.01 | locus YDR297W, strain sur2, active compounds read low 1 | locus YDR318W, strain mcm21, active compounds read low 1.02 | locus YDR334W, strain swr1, active compounds read low 1 | locus YDR335W, strain msn5, active compounds read low 1 | locus YDR388W, active compounds read low 1.01 | locus YDR392W, strain spt3, active compounds read low 0.94 | locus YDR502C, strain sam2, active compounds read low 1.02 | locus YEL003W, strain gim4, active compounds read low 1.01 | locus YEL037C, strain rad23, active compounds read low 1 | locus YEL061C, strain CIN8 (second series), active compounds read low 1 | locus YEL061C, strain CIN8, active compounds read low 0.995 | locus YER015W, strain faa2, active compounds read low 1 | locus YER016W, strain bim1, active compounds read low 1.01 | locus YER110C, active compounds read low 1.02 | locus YER111C, strain swi4, active compounds read low 0.997 | locus YER155C, strain BEM2 (second series), active compounds read low 1 | locus YER155C, strain BEM2, active compounds read low 0.988 | locus YER167W, strain BCK2, active compounds read low 0.977 | locus YFR010W, strain ubp6, active compounds read low 1 | locus YGL078C, strain dbp3, active compounds read low 1.03 | locus YGL086W, strain mad1, active compounds read low 1 | locus YGL167C, strain pmr1, active compounds read low 1.01 | locus YGL173C, strain kem1, active compounds read low 1.01 | locus YGL227W, strain vid30, active compounds read low 0.988 | locus YGL240W, strain doc1, active compounds read low 1.01 | locus YGL248W, strain PDE1, active compounds read low 0.999 | locus YGL253W, strain hxk2, active compounds read low 1 | locus YGR135W, strain pre9, active compounds read low 1.04 | locus YGR229C, strain SMI1, active compounds read low 0.976 | locus YGR252W, strain gcn5, active compounds read low 1.03 | locus YHR013C, strain ard1, active compounds read low 0.999 | locus YHR027C, strain rpn1, active compounds read low 1.01 | locus YHR030C, strain SLT2, active compounds read low 0.978 and 0.976 | locus YHR079C, strain IRE1 (second series), active compounds read low 1.01 | locus YHR079C, strain IRE1, active compounds read low 0.967 | locus YHR094C, strain hxt1, active compounds read low 1.01 | locus YHR129C, strain ARP1, active compounds read low 1.01 | locus YHR142W, strain chs7, active compounds read low 0.973 | locus YHR200W, strain rpn10, active compounds read low 1.02 | locus YIL066C, strain RNR3, active compounds read low 0.999 | locus YIL073C, strain SPO22, active compounds read low 1.05 | locus YIL125W, strain kgd1, active compounds read low 0.995 | locus YIR030C, strain dcg1, active compounds read low 1.01 | locus YJL092W, strain hpr5, active compounds read low 0.995 | locus YJL095W, strain BCK1 (second series), active compounds read low 0.999 | locus YJL095W, strain BCK1, active compounds read low 1.01 and 0.993 | locus YJL115W, strain asf1, active compounds read low 0.987 | locus YJL129C, strain trk1, active compounds read low 1.01 | locus YJL134W, strain LCB3, active compounds read low 0.989 | locus YJL154C, strain vps35, active compounds read low 0.993 | locus YJL164C, strain tpk1, active compounds read low 1 | locus YJL166W, strain qcr8, active compounds read low 0.999 | locus YJL168C, strain set2, active compounds read low 1.01 | locus YJL187C, strain SWE1 (second series), active compounds read low 1 | locus YJL187C, strain SWE1, active compounds read low 1 | locus YJR043C, strain POL32, active compounds read low 1 | locus YJR066W, strain TOR1, active compounds read low 0.928 | locus YKL009W, strain mrt4, active compounds read low 1.01 | locus YKL068W, active compounds read low 1 | locus YKL085W, strain MDH1 (second series), active compounds read low 1 | locus YKL085W, strain MDH1, active compounds read low 1 | locus YKL160W, strain elf1, active compounds read low 1 | locus YKL190W, strain CNB1, active compounds read low 0.985 | locus YKR001C, strain vps1, active compounds read low 0.996 | locus YKR026C, strain gcn3, active compounds read low 0.999 | locus YKR091W, strain srl3, active compounds read low 0.997 | locus YLL001W, strain dnm1, active compounds read low 0.98 | locus YLL026W, active compounds read low 0.999 | locus YLL041C, strain sdh2, active compounds read low 1 | locus YLR027C, strain aat2, active compounds read low 1 | locus YLR039C, strain RIC1, active compounds read low 0.967 | locus YLR058C, strain SHM2, active compounds read low 1.01 | locus YLR102C, strain apc9, active compounds read low 1.02 | locus YLR113W, strain HOG1, active compounds read low 1 | locus YLR221C, strain rsa3, active compounds read low 0.955 | locus YLR258W, strain gsy2, active compounds read low 0.983 | locus YLR262C, strain YPT6 (second series), active compounds read low 1 | locus YLR262C, strain YPT6, active compounds read low 0.977 | locus YLR268W, strain sec22, active compounds read low 1.03 | locus YLR320W, strain mms22, active compounds read low 0.978 | locus YLR330W, strain CHS5, active compounds read low 1 | locus YLR342W, strain FKS1 (second series), active compounds read low 1 | locus YLR342W, strain FKS1, active compounds read low 1 | locus YLR357W, strain rsc2, active compounds read low 1.01 | locus YLR370C, strain arc18, active compounds read low 0.993 | locus YLR371W, strain rom2, active compounds read low 1 | locus YLR384C, strain iki3, active compounds read low 0.994 | locus YLR418C, strain cdc73, active compounds read low 1.05 | locus YML016C, strain PPZ1, active compounds read low 1.01 | locus YML032C, strain rad52, active compounds read low 0.999 | locus YML120C, strain ndi1, active compounds read low 0.964 | locus YML124C, strain tub3, active compounds read low 1.01 | locus YMR058W, strain fet3, active compounds read low 1.01 | locus YMR078C, strain ctf18, active compounds read low 1.03 | locus YMR125W, strain sto1, active compounds read low 0.996 | locus YMR129W, active compounds read low 0.999 | locus YMR205C, strain PFK2, active compounds read low 0.992 | locus YMR223W, strain ubp8, active compounds read low 1.02 | locus YMR231W, strain pep5, active compounds read low 1 | [2] 0.983 | locus YNL067W, strain RPL9B, active compounds read low 0.995 | locus YNL071W, strain lat1, active compounds read low 1 | locus YNL183C, strain NPR1, active compounds read low 0.956 | locus YNL209W, strain ssb2, active compounds read low 1 | locus YNL233W, strain BNI4, active compounds read low 1 | locus YNL248C, strain rpa49, active compounds read low 1 | locus YNL250W, strain rad50, active compounds read low 1.02 | locus YNL271C, strain bni1, active compounds read low 1.02 | locus YNL298W, strain CLA4, active compounds read low 1.03 | locus YNL307C, strain MCK1, active compounds read low 1.02 | locus YNL322C, strain KRE1 (second series), active compounds read low 0.991 | [3] 0.998 | locus YNR049C, strain mso1, active compounds read low 1.01 | locus YNR052C, strain pop2, active compounds read low 1.02 | locus YOL012C, strain htz1 1.26 | locus YOL147C, strain pex11, active compounds read low 1.02 | locus YOR001W, strain rrp6, active compounds read low 1.03 | locus YOR061W, strain CKA2, active compounds read low 1.01 | locus YOR069W, strain VPS5, active compounds read low 0.987 | locus YOR070C, strain gyp1, active compounds read low 0.999 | locus YOR080W, strain dia2, active compounds read low 0.994 | locus YOR083W, strain WHI5, active compounds read low 1 | locus YOR106W, strain vam3, active compounds read low 1 | locus YOR136W, strain idh2, active compounds read low 1.02 | locus YOR144C, strain elg1, active compounds read low 1.01 | locus YOR184W, strain ser1, active compounds read low 1.03 | locus YOR231W, strain MKK1, active compounds read low 0.983 | locus YOR265W, strain rbl2, active compounds read low 0.996 | locus YOR270C, strain vph1, active compounds read low 1.01 | locus YOR290C, strain snf2, active compounds read low 0.966 | locus YOR316C, strain cot1, active compounds read low 1.02 | locus YPL051W, strain arl3, active compounds read low 1.01 | locus YPL055C, strain LGE1, active compounds read low 0.985 | locus YPL078C, strain atp4, active compounds read low 1 | locus YPL106C, strain sse1, active compounds read low 0.99 | locus YPL240C, strain hsp82, active compounds read low 0.997 | locus YPL256C, strain CLN2, active compounds read low 0.982 | locus YPR119W, strain clb2, active compounds read low 1.01 | locus YPR141C, strain kar3, active compounds read low 1.02 | locus YPR163C, strain tif3, active compounds read low 1.02 | locus YPR167C, strain met16, active compounds read low 1.02 | strain wtn01, active compounds read low 1.03
